Experimental data reported in PMC5540273 (PLoS ONE, 2017).

system: ACVR2B; conditions: concentration: 1 μM, replicates: in singlicate; n = 1
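Further: KINOMEscan kinase panel screen.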

| Compound | %Inh [%] |
| --- | --- |
| Cl.c1ccc(-c2ccc3c(Nc4ccc5[nH]ccc5c4)ccnc3c2)nc1 [GW440138] | 89 |
| Nc1n[nH]c2cnc(-c3ccccc3)cc12 [SB-642124] | 13 |
| CN(C)Cc1ccc(-c2ccc3c(Nc4ccc(Oc5ccccn5)cc4)ccnc3c2)o1 [GW567148] | 38 |
| CC(C)(C)c1ccc2nccc(Nc3cccc(O)c3)c2c1 [GW856795] | 63 |
| O=c1[nH]cc(-c2ccc(N3CCOCC3)cc2)c2sc(-c3cn[nH]c3)cc12 [GSK2276055] | 0 |
| O=C(Nc1n[nH]c2cc(-c3ccoc3)ccc12)C1CC1 [SB-738481] | 46 |
| CC(=O)N1CCN(c2ccc(Nc3nccc(-c4sc(C(C)C)nc4-c4cccc(NS(=O)(=O)c5cccc(Cl)c5)c4)n3)cn2)CC1 [GSK1660437] | 72 |
| COc1cc2c(cc1OCCN1CCNCC1)ncc1c3ccc(C#N)cc3[nH]c21 | 0 |
| CNC(=O)c1ccccc1Nc1nc(Nc2ccc(N3CCOCC3)cc2)ncc1Cl.Cl [GSK1576028] | 43 |
| Oc1cc(Nc2ccnc3cc(I)ccc23)ccc1F [GW552771] | 93.7 |
| COc1cccc(C2=C(Nc3ccc(Cl)c(C(=O)O)c3)C(=O)NC2=O)c1 [SB-390769] | 5 |
| O=C(Nc1cccc(-c2nn3ccccc3c2-c2ccnc(Nc3cccc(F)c3)n2)c1)c1c(F)ccc(F)c1Cl [GSK357952] | 13 |
| O=C(Nc1cccc(Oc2ccc3nc(NC(=O)C4CC4)cn3n2)c1)c1ccccc1C(F)(F)F | 34 |
| CSc1cccc2c(-c3ccncn3)c(-c3ccc(F)cc3)nn12 [GW514786] | 7 |
| Cn1cc(-c2[nH]c3cc(NC(=O)[C@H](N)C4CCCCC4)cc4c3c2C=NNC4=O)cn1 | 44 |
| COc1ccc(CNC(=O)NC2CCN(c3ccnc(Nc4ccc(F)cc4)n3)CC2)cc1 [GSK1379788] | 0 |
| COc1cccc(NC(=O)NC2CCN(c3ccnc(Nc4cc(OC)c(OC)c(OC)c4)n3)C2)c1 (stereo not shown) [GSK1379763] | 0 |

| Compound | %Inh [%] |
| --- | --- |
| O=C(Nc1n[nH]c2nc(-c3ccc(O)cc3)ccc12)C1CC1 [SB-710363] | 50 |
| CN1CCN(CCCNc2nccc(-c3c(-c4ccc(F)cc4)nn4cc(C(F)(F)F)ccc34)n2)CC1 [GW621581] | 0 |
| c1ccc(-c2n[nH]cc2Nc2ccnc3ccccc23)nc1 [GW694077] | 0 |
| CCc1ccc(-c2ccc3c(c2)-c2c(cnn2C)S(=O)(=O)N3C)cc1 | 0 |
| NCCCC(NC(=O)c1cc(Br)c(-c2ccnc3[nH]ccc23)s1)c1ccccc1.O=C(O)C(F)(F)F.O=C(O)C(F)(F)F (stereo not shown) [GSK1287544] | 0 |
| Nc1ncc(-c2cccnc2)c2scc(-c3ccc4c(c3)CCN4C(=O)Cc3ccccc3)c12 [GSK683281] | 0 |
| Cl.c1ccc(-c2ccc3c(Nc4ccc5[nH]ncc5c4)ccnc3c2)nc1 [GW440137] | 94.6 |
| Cc1ccc(C)c(NC(=O)NC2CCN(c3ccnc(Nc4ccc(F)cc4)n3)C2)c1 (stereo not shown) [GSK1379720] | 0 |
| COc1cc(Nc2nccc(-c3c(-c4cccc(NC(=O)c5c(F)cccc5F)c4)nn4ccccc34)n2)cc(OC)c1OC [GSK323521] | 15 |
| Fc1ccc(-c2ncn(C3CCNCC3)c2-c2ccnc(Oc3ccc(-c4ccccc4)cc3)n2)cc1 [SB-245391] | 0 |
| COc1cc(Nc2ncc3c(C)nc(-c4cc5ccccc5[nH]4)n3n2)cc(OC)c1OC [GW869516] | 24 |
| Clc1ccc(-c2nn3ncccc3c2-c2ccnc(Nc3ccc4c(c3)OCCO4)n2)cc1 [GW829116] | 54 |
| c1ccc(-c2cnc3nccnn23)cc1 [AH20685] | 0 |
| O=C(Nc1ccccc1F)NC1CCN(c2ccnc(Nc3ccc(F)cc3)n2)CC1 [GSK1379800] | 0 |
| Cc1occc1-c1ncc(OC[C@@H](N)Cc2c[nH]c3ccccc23)cc1-c1ccc2[nH]nc(C)c2c1.O=C(O)C(F)(F)F [GSK682037] | 0 |
| C[C@@H]1CC[C@@H](C(=O)Nc2ccccc2)CN1c1cc(-c2ccc3c(N)n[nH]c3c2)nc(N)n1 [GSK2286062] | 0 |
| COc1cc(Nc2nccc(-c3c(-c4cccc(NC(=O)c5c(F)cccc5F)c4)nn4ncccc34)n2)cc(OC)c1OC [GSK327238] | 0 |
